Compound activity as filed in PubChem BioAssay.
An excerpt weighted towards active compounds, which were near 2.5% of everything screened.
Cruzain Triton: cruzain (T. cruzi) inhibition with detergent | Potency, µM, actives largely listed as inhibitors | P25779 | actives 0.43% (n = 200,000) | purified cruzain, Z-FR-AMC fluorescence, 0.01% Triton; also: nearly all actives have a fitted effect of over 40% in size
Target sequence (P25779 123-467 limits assumed): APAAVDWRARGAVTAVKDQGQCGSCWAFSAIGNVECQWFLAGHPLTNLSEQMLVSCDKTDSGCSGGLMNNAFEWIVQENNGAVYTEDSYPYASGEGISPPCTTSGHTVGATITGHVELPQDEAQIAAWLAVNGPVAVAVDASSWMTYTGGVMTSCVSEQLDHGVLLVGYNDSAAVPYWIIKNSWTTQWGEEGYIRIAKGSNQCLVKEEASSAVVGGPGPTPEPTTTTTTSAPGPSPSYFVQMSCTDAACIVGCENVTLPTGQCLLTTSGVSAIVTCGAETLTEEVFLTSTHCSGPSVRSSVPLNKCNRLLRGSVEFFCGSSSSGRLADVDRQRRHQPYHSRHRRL
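15 min RT preincubation of 1.5 nM cruzain with compound, then 2 uM Z-FR-AMC added; kinetic AMC fluorescence, 60 s delta. Triton X-100 0.01%, pH 5.5.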
Cruzain noTriton: cruzain (T. cruzi) inhibition without detergent. P25779. AID 1476. Potency, µM, hits mostly inhibitors. purified cruzain, Z-FR-AMC fluorescence, no detergent. actives 2.3% (n = 200,000); also: nearly all actives have a fitted effect of over 40% in size
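Detergent-free condition (0.00005% Triton X-100) in acetate buffer pH 5.5 with DTT. 1.5 nM enzyme and compound were pre-mixed 15 min, then 2 uM Z-FR-AMC substrate added; reaction progress from fluorescence change between first and third reads (60 s).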
Each line names hits and unclear results; the compound was inactive in the other large screens. Calls follow the shape of the dose curve; as a rule, active = well fitted curve in the direction sought with a large enough effect; inconclusive = small, poorly fitted or top-dose-only effect, or another doubt; inactive = no such curve, though single readings can be large; an effect the other way counts as inactive or inconclusive.

Cc1cccc(Nc2ncc3c(n2)CC(C)CC3=O)c1 (configuration not stated)	none
Cc1cc(C(F)(F)F)nn1CC(=O)Nc1cccnc1	none
O=S(=O)(c1ccc(F)cc1)N1CCC(n2c(C(F)(F)F)nc3cccnc32)CC1	none
C=Cc1ccc(Cn2c(=O)n(-c3cccc(C)c3)c(=O)c3c2c2cc(C)ccc2n3C)cc1	Cruzain noTriton 25µM
O=C(NCc1ccc(Cl)cc1)c1ccc2c(c1)NC(=O)C(CS(=O)(=O)Cc1ccccc1Cl)N2 (configuration not stated)	Cruzain noTriton 25.1µM
CCOc1ccc(NC(=O)C2CC(=O)NC(=Nc3ccc(Cl)c(Cl)c3)S2)cc1 (configuration not stated)	Cruzain Triton inconclusive, Cruzain noTriton 10µM
CN(C)C(=O)COc1ccc2cc(-c3ccccc3)c(=O)oc2c1	Cruzain Triton 28.2µM, Cruzain noTriton inconclusive
COc1ccccc1-c1nccc(NCc2cccc(C)c2)n1	none
O=C(Nc1ccc2oc(-c3ccc4ccccc4c3)nc2c1)c1ccc2c(c1)OCCO2	Cruzain noTriton 10µM
N#Cc1cccc(-c2nc(NCc3ccccc3)c3ccccc3n2)c1	none
CCc1ccc(-c2nc(NC(=O)c3ccc(OCC(=O)Nc4ccc(F)cc4)c(OC)c3)sc2C)cc1	Cruzain noTriton 3.98µM
N#Cc1c(N2CCCC(O)C2)nc(N)c2c(N)nc3c(c12)CC(=O)N3C12CC3CC(CC(C3)C1)C2 (configuration not stated)	none
CCOCCn1ccc2c(OCC(=O)Nc3cc(C(F)(F)F)ccc3Cl)cccc2c1=O	none
CCC(C(=O)Nc1ccc(C)c(C)c1)n1c(=O)c(C(F)(F)F)nc2ccccc21 (configuration not stated)	none
COc1cc(/C=C/c2ccc3cccc(OC)c3n2)c(OC(C)=O)c([N+](=O)[O-])c1	Cruzain noTriton inconclusive
CN(C)CCN1CCc2ccccc21	none
Nn1c(SCC(=O)Nc2ccccc2F)nc2ccccc2c1=O	none
CC1CCCC(NC(=O)Cc2ccc(Br)cc2)C1C (configuration not stated)	Cruzain Triton 25µM, Cruzain noTriton inconclusive
CN(C)c1nc(N)nc(Nc2ccccc2C#N)n1	none
Cc1cccc(C(=O)NNC(=O)c2cc3cc4ccccc4nc3s2)c1	Cruzain noTriton 20µM
O=C(N/N=C/c1c[nH]c2c1ccc1ccccc12)c1ccc([N+](=O)[O-])cc1	Cruzain noTriton 6.3µM
O=C(Nc1nc2ccccc2s1)c1cc2c(s1)-c1ccccc1OC2	Cruzain noTriton 13µM
CN(C)S(=O)(=O)c1ccc(C(=O)Nc2cc(S(=O)(=O)Nc3ccccc3Cl)ccc2N2CCCCC2)cc1	Cruzain noTriton 25µM
O=C(CSc1nnc(-c2ccco2)o1)c1ccc(F)c(F)c1	none
COc1cccc(Cn2c(=O)c(-c3cccs3)nc3cnc(OC)nc32)c1	none
COc1ccc(OC)c(CNC(=O)CSc2c3c(nc4cc(Cl)ccc24)CCCC3)c1	Cruzain noTriton inconclusive
O=C(NC(=O)c1cccc(F)c1)Nc1ccc(-c2cc(C(F)(F)F)nn2-c2ccccc2)cc1	none
CCCCN(CC)CCCNC(=O)Nc1sc2nc3n(c(=O)c2c1C)CCC(C)CC3 (configuration not stated)	none
CCc1cc2c(=O)nc3n(c2s1)Cc1ccccc1/C3=C(/O)c1ccc(F)cc1	Cruzain noTriton inconclusive
Cc1cc(C)c(NC(=O)C(C)OC(=O)c2cc(Br)c(Br)s2)c(C)c1 (configuration not stated)	Cruzain noTriton 25.1µM
CC(=O)c1cc(-c2ccc(F)cc2)n(CCC(=O)NC2CCCCC2)c1C	none
Cc1ccc(-c2nc(NC(=O)CSc3cc(C)c4ccccc4n3)ns2)cc1	Cruzain noTriton inconclusive
COc1ccccc1C(=O)NC(=S)/C=C1/N(C)c2ccccc2C1(C)C	Cruzain Triton 14.1µM, Cruzain noTriton 25.1µM
O=C(/C=C/c1ccccc1)Nn1c(-c2cccs2)nc2ccccc2c1=O	Cruzain noTriton inconclusive
Cc1oc(-c2ccccc2F)nc1CSCC(=O)NCc1ccccc1	none
COC(=O)c1cnn(-c2ccc(C(=O)Nc3cccc(C(C)=O)c3)cc2)c1N	none
Cc1cccc(OCCCn2c(CCNC(=O)C(C)C)nc3ccccc32)c1	none
O=S(=O)(Nc1cccc(Cl)c1)c1ccc2[nH]c3c(c2c1)CCCCCC3	none
C=CCOC(=O)C1=C(C)NC(SCC(=O)Nc2ccc(C)c(Cl)c2)=C(C#N)C1c1ccco1 (configuration not stated)	Cruzain noTriton 10µM
Cc1ccc(NC(=O)c2noc3c2CC(C(C)(C)C)CC3)cc1 (configuration not stated)	Cruzain noTriton 12.6µM
CCOC(=O)c1ccccc1NC(=O)CSc1ncc(CO)n1Cc1ccc(C)cc1	none
CCOc1ccc(C(=O)NCc2ccc3c(c2)CCN3C(=O)c2ccc(C)cc2)cc1OCC	none
COc1cccc(N(C(=O)c2ccco2)c2nc(-c3sc(NC(=O)c4ccco4)nc3C)cs2)c1	Cruzain noTriton inconclusive
CC(C)[C@@H](CC(=O)N[C@@H]1CCNC[C@H]1C(=O)N[C@H](CC(=O)N[C@@H](CCC(=O)O)CC(=O)O)Cc1c[nH]c2ccccc12)NC(=O)C[C@H](CO)NC(=O)[C@@H]1CCCC[C@H]1N	none
CCOc1ccc(NC(=O)C2CC(=O)N(CC)C(=Nc3ccc4c(c3)OCO4)S2)cc1 (configuration not stated)	none
CC(=O)Nc1c(C)nn(-c2ccccc2)c1N1CCC(C(=O)NCc2ccccc2Cl)CC1	Cruzain Triton 28µM
CCCC(C)C(=O)Nc1nc(C)c(-c2csc(Nc3cc(Cl)ccc3C)n2)s1 (configuration not stated)	Cruzain noTriton 12.6µM
Cc1ccc(C(=O)C(OC(=O)CN2C(=O)c3ccccc3C2=O)c2ccccc2)cc1 (configuration not stated)	Cruzain noTriton inconclusive
COc1ccc(C(=O)N/N=C(/C)c2ccc(N3CCCCC3)cc2)cc1	Cruzain noTriton inconclusive
COC(=O)c1ccc(OCC2c3cc(OC)c(OC)cc3CCN2C(=O)Cc2ccc(OC)c(OC)c2)cc1 (configuration not stated)	Cruzain noTriton inconclusive
CCCCCCc1cc2cc(S(=O)(=O)c3ccc(C)cc3)c(=O)oc2cc1O	none
CN(C)c1ccc(/C=N/NC(=O)c2ccc(CN3C(=O)c4cccc5cccc3c45)cc2)cc1	Cruzain noTriton 4µM
CCc1ccc(S(=O)(=O)c2cnc(SCC(=O)Nc3ccc(OC)cc3OC)[nH]c2=O)cc1	none
Cc1cccc(CN(CC(=O)N/N=C/c2ccco2)S(=O)(=O)c2ccc(Cl)cc2)c1	none
c1ccc(Nc2nc(-c3ccc4c(c3)OCO4)nc3ccccc23)cc1	Cruzain noTriton inconclusive
COc1ccc(CCNC(=O)c2cccc(Nc3nc4ccccc4nc3-n3nc(C)cc3C)c2)cc1OC	none
O=c1c(Cl)c(N2CCN(c3ccc(F)cc3)CC2)cnn1-c1nc2ccccc2s1	Cruzain noTriton inconclusive
CCc1cccc(CC)c1NC(=O)c1c(C)oc2ccc(O)c(CN3CCOCC3)c12	none
COc1cccc(NC(=O)CSc2nnc(NC(=O)NC3CCCCC3)s2)c1	none
CCOc1cccc(C(=O)c2ccc(O)c(O)c2O)c1	none
Cc1nn(-c2ccccc2)c2sc(C(=O)Nc3ccc(Br)cc3)cc12	none
Cc1cc(C)c(S(=O)(=O)Nc2ccc3c4c(cccc24)CC3)c(C)c1	Cruzain noTriton 20µM
Cc1c(Cl)cccc1NC(=O)CSc1ncc(S(=O)(=O)c2ccc(C(C)C)cc2)c(=O)[nH]1	Cruzain Triton 28µM, Cruzain noTriton inconclusive
O=C(/C=C/c1ccc(Cl)c([N+](=O)[O-])c1)Nc1ccc(N2CCCC2)cc1	Cruzain noTriton 16µM
CCn1nc(-c2ccccc2)c(-c2ccccc2)c(C(=O)Nc2ccccc2C#N)c1=O	none
O=C(NN1C(=O)c2cc(Br)ccc2NC1c1ccccc1Cl)c1ccncc1 (configuration not stated)	none
CCc1ccc(NC(=O)c2ccc3c(O)c(S(=O)(=O)c4ccccc4)c(=O)[nH]c3c2)cc1	none
Cc1cccc(CNC(=O)c2ccc3c(c2)c(C)c(C)n3Cc2ccccc2)c1	Cruzain noTriton inconclusive
